# Measured values: the supplement of paper PMC8728848
# The entries come from a sample that favours the strongest signals as a whole.
# How the values were obtained:
# Experiment in all cases: glycan array binding signal (z-score within array); higher = stronger binding
# Conditions in all cases: glycan notation: IUPAC condensed, linker removed
# Glc(a1-4)Glc = target: Glc(a1-4)Glc
# Procedure, shortened: (§1)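 From the Consortium for Functional Glycomics database, 3228 arrays were curated, keeping only those whose protein sequence was available. Binding is given as a within-array Z-score averaged across arrays sharing a protein sequence and across linkers. Negative Z-scores can be read as non-binding.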
# GlcA(b1-3)Gal = target: GlcA(b1-3)Gal
# Procedure, shortened: as §1
# [1] = target: GlcNAc(a1-3)Gal(b1-4)GlcNAc
# Procedure, shortened: as §1
# [2] = target: GlcNAc(a1-4)Gal(b1-4)GlcNAc(b1-3)Gal(b1-4)GlcNAc(b1-3)Gal(b1-4)GlcNAc
# Procedure, shortened: as §1
# [3] = target: GlcNAc(a1-6)Gal(b1-4)GlcNAc
# Procedure, shortened: as §1
# [4] = target: GlcNAc(b1-2)Man(a1-3)[GlcNAc(b1-2)Man(a1-6)]Man(b1-4)GlcNAc(b1-4)GlcNAc
# Procedure, shortened: as §1
# [5] = target: GlcNAc(b1-2)Man(a1-3)[GlcNAc(b1-4)][GlcNAc(b1-2)Man(a1-6)]Man(b1-4)GlcNAc(b1-4)[Fuc(a1-6)]GlcNAc
# Procedure, shortened: as §1
# [6] = target: GlcNAc(b1-2)[GlcNAc(b1-6)]Man(a1-6)[GlcNAc(b1-2)Man(a1-3)]Man(b1-4)GlcNAc(b1-4)GlcNAc
# Procedure, shortened: as §1
# [7] = target: GlcNAc(b1-2)[GlcNAc(b1-6)]Man(a1-6)[GlcNAc(b1-2)Man(a1-3)]Man(b1-4)GlcNAc(b1-4)[Fuc(a1-6)]GlcNAc
# Procedure, shortened: as §1
# [8] = target: GlcNAc(b1-3)Gal(b1-3)GalNAc
# Procedure, shortened: as §1
# [9] = target: GlcNAc(b1-3)Gal(b1-4)GlcNAc(b1-3)Gal(b1-4)GlcNAc
# Procedure, shortened: as §1
# [10] = target: GlcNAc(b1-3)Gal(b1-4)GlcNAc(b1-3)Gal(b1-4)GlcNAc(b1-3)Gal(b1-4)GlcNAc(b1-3)Gal(b1-4)GlcNAc(b1-2)[GlcNAc(b1-3)Gal(b1-4)GlcNAc(b1-3)Gal(b1-4)GlcNAc(b1-3)Gal(b1-4)GlcNAc(b1-3)Gal(b1-4)GlcNAc(b1-6)]Man(a1-6)[GlcNAc(b1-3)Gal(b1-4)GlcNAc(b1-3)Gal(b1-4)GlcNAc(b1-3)Gal(b1-4)GlcNAc(b1-3)Gal(b1-4)GlcNAc(b1-2)Man(a1-3)]Man(b1-4)GlcNAc(b1-4)[Fuc(a1-6)]GlcNAc
# Procedure, shortened: as §1
# [11] = target: GlcNAc(b1-3)Gal(b1-4)GlcNAc(b1-3)[GlcNAc(b1-3)Gal(b1-4)GlcNAc(b1-3)]GalNAc
# Procedure, shortened: as §1
# [12] = target: GlcNAc(b1-3)Gal(b1-4)GlcNAc(b1-6)[GlcNAc(b1-3)Gal(b1-3)]GalNAc
# Procedure, shortened: as §1
# GlcNAc(b1-3)Man = target: GlcNAc(b1-3)Man
# Procedure, shortened: as §1
# [13] = target: Man(a1-2)Man(a1-3)[Man(a1-6)]Man(a1-6)[Man(a1-2)Man(a1-3)]Man(b1-4)GlcNAc(b1-4)GlcNAc
# Procedure, shortened: as §1
# [14] = target: Man(a1-2)Man(a1-6)[Man(a1-3)]Man(a1-6)[Man(a1-2)Man(a1-2)Man(a1-3)]Man
# Procedure, shortened: as §1
# [15] = target: Man(a1-3)[Man(a1-6)]Man(a1-6)[Man(a1-2)Man(a1-3)]Man(b1-4)GlcNAc(b1-4)GlcNAc
# Procedure, shortened: as §1
# [16] = target: Neu5Ac(a2-3)Gal(b1-3)GalNAc(b1-4)[Neu5Ac(a2-3)]Gal(b1-4)Glc
# Procedure, shortened: as §1
# [17] = target: Neu5Ac(a2-3)Gal(b1-3)[Neu5Ac(a2-6)]GlcNAc(b1-3)[Fuc(a1-3)[Gal(b1-4)]GlcNAc(b1-6)]Gal(b1-4)Glc
# Procedure, shortened: as §1
# [18] = target: Neu5Ac(a2-3)Gal(b1-4)GlcNAc(b1-2)Man(a1-3)[GlcNAc(b1-4)][Neu5Ac(a2-3)Gal(b1-4)GlcNAc(b1-2)Man(a1-6)]Man(b1-4)GlcNAc(b1-4)GlcNAc
# Procedure, shortened: as §1
# [19] = target: Neu5Ac(a2-3)Gal(b1-4)GlcNAc(b1-3)Gal(b1-4)GlcNAc(b1-3)[Neu5Ac(a2-3)Gal(b1-4)GlcNAc(b1-3)Gal(b1-4)GlcNAc(b1-6)]GalNAc
# Procedure, shortened: as §1
# [20] = target: Neu5Ac(a2-3)Gal(b1-4)GlcNAc(b1-3)Gal(b1-4)GlcNAc(b1-6)[Gal(b1-3)]GalNAc
# Procedure, shortened: as §1
# [21] = target: Neu5Ac(a2-3)GalNAc(b1-4)GlcNAc
# Procedure, shortened: as §1
# [22] = target: Neu5Ac(a2-6)Gal(b1-4)GlcNAc(b1-2)Man(a1-3)Man(b1-4)GlcNAc(b1-4)GlcNAc
# Procedure, shortened: as §1
# [23] = target: Neu5Ac(a2-6)Gal(b1-4)GlcNAc(b1-3)Gal(b1-3)GlcNAc
# Procedure, shortened: as §1
# [24] = target: Neu5Ac(a2-8)Neu5Ac(a2-3)Gal(b1-3)GalNAc(b1-4)[Neu5Ac(a2-3)]Gal(b1-4)Glc
# Procedure, shortened: as §1
# [25] = target: Neu5Ac9Ac(a2-6)Gal(b1-4)GlcNAc
# Procedure, shortened: as §1
# [26] = target: Neu5Gc(a2-3)Gal(b1-4)[Fuc(a1-3)]GlcNAc
# Procedure, shortened: as §1
# [27] = target: Neu5Gc(a2-8)Neu5Gc(a2-6)Gal(b1-4)GlcNAc
# Procedure, shortened: as §1
binder,measurement,setting,value
SSR2 (Sclerotium rolfsii) (protein) MVYKITVRVYQTNPDAFFHPVEKTVWKYANGGTWSITDDQHVLTMGGSGTSGTLRFHADNGESFTATFGVHNYKRWCDIVTNLAADETGMVINQQYYSQKNREEARERQLSNYQVKNAKGRNFQIVYTEAEGNDLHANLIIG,glycan array binding signal (z-score),Glc(a1-4)Glc,-0.262
same,glycan array binding signal (z-score),GlcA(b1-3)Gal,-0.282
same,glycan array binding signal (z-score),[1],3.71
same,glycan array binding signal (z-score),[2],6.99
same,glycan array binding signal (z-score),[3],0.528
same,glycan array binding signal (z-score),[4],6.77
same,glycan array binding signal (z-score),[5],2.85
same,glycan array binding signal (z-score),[6],4.32
same,glycan array binding signal (z-score),[7],4.49
same,glycan array binding signal (z-score),[8],3.63
same,glycan array binding signal (z-score),[9],0.873
same,glycan array binding signal (z-score),[10],1.3
same,glycan array binding signal (z-score),[11],0.552
same,glycan array binding signal (z-score),[12],1.62
same,glycan array binding signal (z-score),GlcNAc(b1-3)Man,-0.149
same,glycan array binding signal (z-score),[13],-0.276
same,glycan array binding signal (z-score),[14],-0.303
same,glycan array binding signal (z-score),[15],-0.244
same,glycan array binding signal (z-score),[16],-0.28
same,glycan array binding signal (z-score),[17],-0.288
same,glycan array binding signal (z-score),[18],-0.284
same,glycan array binding signal (z-score),[19],-0.267
same,glycan array binding signal (z-score),[20],0.625
same,glycan array binding signal (z-score),[21],-0.279
same,glycan array binding signal (z-score),[22],-0.286
same,glycan array binding signal (z-score),[23],-0.286
same,glycan array binding signal (z-score),[24],-0.271
same,glycan array binding signal (z-score),[25],-0.291
same,glycan array binding signal (z-score),[26],-0.284
same,glycan array binding signal (z-score),[27],-0.286
